Results reported in PubChem BioAssay AID2023 (NMMLSC, 2009).
Among all 320,000 compounds or so, about 1,100 (0.34%) were called active. The sample holds actives, similar compounds and a random draw of the others, so the mix is not that of the screen. Values without a mark were called inactive.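 Rule for the calls: active = GFP response vs DMSO above a set limit, about the screen mean plus 3 SD (cut at about 150% in these data); inconclusive = under 70 cell events counted for the yeast strain; inactive = the rest.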

Assay: modulators of LAP4-GFP expression in yeast, primary screen, S. cerevisiae, multiplex flow cytometry, MLPCN library (AID 2023)
Conditions: 3 h, at 10 µM, active compounds read high

Structure (SMILES)	GFP response vs DMSO
NCCc1c[nH]c2ccc(O)cc12	307% [may fluoresce violet] (active)
Cc1ccc(S(=O)(=O)N(C)c2ccc(C(=O)NCC3(N(C)C)CCCCC3)cc2)cc1	91.7%
COc1ccc(N2C(=O)/C(=C/c3ccco3)C(=O)NC2=S)cc1	170% (active)
O=C1NC(=O)N(Cc2ccco2)C(=O)/C1=C\c1ccc(-c2ccc(F)cc2)o1	182% (active)
COc1cccc(N2C(=O)NC(=O)/C(=C\c3cn(C)c4ccccc34)C2=O)c1	104%
CC1CCC(N(C)C2CCN(C)CC2)CC1 (stereo not given)	94.4%
CN(C)C(=O)NC(O)C(Cl)(Cl)Cl (stereo not given)	108%
CNCC[C@H](Oc1ccc(C(F)(F)F)cc1)c1ccccc1	106%
O=C(Cc1ccccc1)N1CCN(C2CCCCCC2)CC1	95.7%
COc1ccc(C2N3CC(C)(C)CN23)cc1 (stereo not given)	95% [median GFP as percent of DMSO wells]
O=C1NC(=O)N(CCc2ccc(F)cc2)C(=O)/C1=C/C=C/c1ccccc1	111%
Cc1cccc2c(CCN)c[nH]c12	105%
O=C1NC(=O)N(Cc2ccco2)C(=O)/C1=C\c1cccn1CCOc1ccccc1	111%
C/C(CCc1c[nH]c2ccccc12)=N\O	102%
COc1ccc(CN2C(=O)NC(=O)/C(=C\c3ccc(OC)c(OC)c3OC)C2=O)cc1	109%
